# The supplement of paper PMC13380429
# Counter-ions that a name gives are not always drawn. Values without a mark were called inactive.
# Test system: Vero E6 infected with SARS-CoV-2
# Test: inhibition of SARS-CoV-2 cytopathic effect; higher = more antiviral protection, active = above 15
# Conditions: 48 h
SMILES,inhibition of SARS-CoV-2 cytopathic effect (1 nM),inhibition of SARS-CoV-2 cytopathic effect (8.33 nM),inhibition of SARS-CoV-2 cytopathic effect (100 nM),inhibition of SARS-CoV-2 cytopathic effect (833.33 nM),inhibition of SARS-CoV-2 cytopathic effect (10000 nM)
CN1CCN(c2c(F)cc3c(=O)c(C(=O)O)cn(CCF)c3c2F)CC1 [fleroxacin],-1.94%,-0.15%,1.24%,0.81%,-1.08%
Nc1ncn([C@H]2C[C@H](O)[C@@H](CO)O2)c(=O)n1 [decitabine],3.33%,3.36%,4.5%,-1.04%,-3.03%
CCC[N+]12[C@H](O)[C@@H](CC)[C@@H]3C[C@H]1[C@@H]1N(C)c4ccccc4[C@]14C[C@H]2[C@@H]3[C@H]4O [neo-gilurytmal],-1.96%,-1.28%,0.64%,1.4%,-3.83%
C[C@]12CC[C@H](O)C[C@H]1CC[C@@H]1[C@@H]2CC[C@]2(C)[C@@H](C3=CC(=O)OC3)CC[C@]12O [digitoxigenin],-1.6%,-1.96%,-11.8%,-13.3%,-19.4%
O=C1NC(=O)C(=Cc2ccc(-c3ccc(F)cc3)o2)S1 (stereo in doubt),-2.32%,0.24%,-0.68%,0.32%,1.47%
C[C@H](NCc1ccc(OCc2cccc(F)c2)cc1)C(N)=O [safinamide],4.62%,5.34%,2.52%,0.07%,-0.48%
O=c1c(O)c(-c2ccc(O)cc2)oc2cc(O)cc(O)c12 [kaempferol],-3.6%,12%,-1.58%,1.56%,11.2%
"OCCCCO [1,4-butanediol]",-4.4%,-1.22%,-1.14%,0.26%,-1.17%
CC(C)NCC(O)COc1cccc2ccccc12 (stereo not given) [propranolol],0.19%,1.94%,-0.637%,-0.01%,-2.77%
CC(=O)NC[C@H]1CN(c2ccc(N3CCN(C(=O)CO)CC3)c(F)c2)C(=O)O1 [eperezolid],-1.15%,-0.41%,-0.04%,0.64%,0.19%
Cc1c(S(=O)(=O)O)oc2c1C(=O)C(=O)c1c-2ccc2c1CCCC2(C)C [sodium-tanshinone-II-A-sulfonate],-6.63%,-8.06%,-4.77%,-7.14%,-10.1%
CCC(COC(=O)c1cc(OC)c(OC)c(OC)c1)(c1ccccc1)N(C)C (stereo not given) [trimebutine],-4.71%,-2.14%,-2.65%,-0.31%,2.51%
Clc1ccccc1CN1CCc2sccc2C1 [ticlopidine],-1.31%,-0.14%,0.36%,1.94%,-1.5%
N=C(C[C@@H](O)COc1ccccc1-c1ccccc1)N1CCCCC1,-5.21%,-4.99%,0.04%,-2.13%,-2.77%
CCOC(=O)CNC(=O)[C@@H]1CCCN1C(=O)Cc1ccccc1,0.67%,-0.95%,3.29%,2.08%,1.46%
CC[C@H](CC[C@@H](C)[C@H]1CC[C@H]2[C@@H]3CC=C4C[C@@H](O[C@@H]5O[C@H](CO)[C@@H](O)[C@H](O)[C@H]5O)CC[C@]4(C)[C@H]3CC[C@]12C)C(C)C [daucosterol],0.22%,-0.23%,0.27%,0.28%,-1.86%
COc1cc(C[C@H](C)[C@H](C)Cc2ccc3c(c2)OCO3)ccc1O [macelignan],0.71%,-0.62%,0.01%,2.57%,1.91%
CC(C)=CCc1c(O)cc(O)c2c(=O)c(O)c(-c3ccc(C(F)(F)F)cc3)oc12,2.04%,1.52%,3.93%,2.83%,2.95%
O=C(Cc1ccccc1)Nc1nc2ccc(Cl)cc2c2nc(-c3ccco3)nn12,3.65%,4.32%,3.84%,2.42%,4.22%
CCCCCCCC/C=C\CCCCCCCC(N)=O [oleamide],-2.29%,-1.34%,-3.82%,0.76%,0.18%

SMILES,inhibition of SARS-CoV-2 cytopathic effect (1 nM),inhibition of SARS-CoV-2 cytopathic effect (8.33 nM),inhibition of SARS-CoV-2 cytopathic effect (100 nM),inhibition of SARS-CoV-2 cytopathic effect (833.33 nM),inhibition of SARS-CoV-2 cytopathic effect (10000 nM)
COc1cc2c(=O)c(-c3ccc(O)cc3)coc2cc1O [glycitein],1.2%,-0.34%,-0.96%,-2.13%,-1.58%
COc1ccc(N(C)c2nc(C)nc3ccccc23)cc1 [verubulin],0.84%,2.34%,-2.32%,2.89%,2.5%
N=C(N)NCCC[C@H](NC(=O)c1sccc1NS(=O)(=O)c1cccc2nsnc12)C(=O)O,-1.17%,0.96%,1.72%,0.4%,1.98%
Cc1ccc(C(=O)Nc2ccc(S(=O)(=O)O)c3cc(S(=O)(=O)O)cc(S(=O)(=O)O)c23)cc1NC(=O)c1cccc(NC(=O)Nc2cccc(C(=O)Nc3cc(C(=O)Nc4ccc(S(=O)(=O)O)c5cc(S(=O)(=O)O)cc(S(=O)(=O)O)c45)ccc3C)c2)c1 [suramin],0.16%,0.17%,0.66%,-0.75%,1.44%
CCCNC(C)C(=O)Nc1c(C)csc1C(=O)OC (stereo not given) [articaine],-0.23%,0.85%,0.42%,4.27%,-2.09%
Cc1cccc(/C=N/Nc2cc(N3CCOCC3)n3nc(-c4ccncc4)cc3n2)c1,1.37%,4.2%,27.3% (active),19% (active),13.2%
C[C@H](N)Cc1c[nH]cn1 [alpha-methylhistamine-dihydrobromide-(S)-(+)],-0.195%,-0.765%,8.02%,1.26%,2.96%
O=C(c1ccc(OCCN2CCCCC2)cc1)c1c(-c2ccc(O)cc2)sc2cc(O)ccc12 [raloxifene],3.31%,1.2%,2.79%,4.77%,24.4% (active)
CCCCNc1ccc(C(=O)OCCN(C)C)cc1 [tetracaine],2.75%,-1.31%,-0.22%,-2.39%,0.71%
CCCC[N+]1(C)[C@@H]2C[C@@H](OC(=O)[C@H](CO)c3ccccc3)C[C@H]1[C@@H]1O[C@@H]12 (stereo not given in full) [butylscopolamine-bromide],-2.47%,-2.18%,-2.19%,0.56%,-1.1%
O=NO [sodium-nitrite],1.28%,-0.03%,3.46%,3.43%,0.91%
CC(C)n1cnc2c(NCCc3ccc(O)cc3)nc(-c3csc4ccccc34)nc21 [stemregenin-1],1.26%,0.69%,1.35%,-0.07%,18.1% (active)
CCc1c(C(=O)C(N)=O)c2c(OCC(=O)O)cccc2n1Cc1ccccc1 [varespladib],2.9%,-0.54%,1.35%,1.32%,0.87%
O=C(N[C@@H]1Cc2ccccc2N(C[C@@H](O)CO)C1=O)c1cc2cc(Cl)sc2[nH]1,-0.59%,-0.92%,-2.86%,-2.28%,-3.46%
CS(=O)(=O)N1CCc2c(-c3cnc(N)nc3)nc(N3CCOCC3)nc21,-2.71%,1.07%,1.27%,-3.9%,-8.89%
CC(C)OC(=O)[C@H](C)N[P@](=O)(CO[C@H](C)Cn1cnc2c(N)ncnc21)Oc1ccccc1 [tenofovir-alafenamide],-2.51%,-1.55%,-0.12%,-2.51%,3.48%
O=[N+]([O-])c1cc(O)c(O)c([N+](=O)[O-])c1,-0.65%,-3.05%,-3.12%,1.93%,-3.2%
O=C1NC(=O)C(c2ccccc2[N+](=O)[O-])=C1Nc1ccc(O)c(Cl)c1,-2.14%,-1.36%,-2.09%,1.29%,6.31%
CCOC(=O)c1ccc(OCCC2CCN(c3ccc(C)nn3)CC2)cc1 [pirodavir],2.32%,1.72%,0.34%,1.49%,-2.18%
